The list is not random: actives were taken first. Their share in the collection is about 1.7%.
PTHR1 ag: qHTS for PTHR1 Agonists: Primary Screen; Parathyroid hormone/parathyroid hormone-related peptide receptor (Homo sapiens), Q03431; HEK293 GP2 PTHR1 cells, GloSensor cAMP luminescence, 1 h; Potency, µM (top dose mostly 115 µM), inactives show at the highest dose activation, hits mostly activators; 410,000 tested, 0.075% active; further: nearly all actives have a fitted effect of over 55% in size
Target sequence (Q03431 whole entry, looked up): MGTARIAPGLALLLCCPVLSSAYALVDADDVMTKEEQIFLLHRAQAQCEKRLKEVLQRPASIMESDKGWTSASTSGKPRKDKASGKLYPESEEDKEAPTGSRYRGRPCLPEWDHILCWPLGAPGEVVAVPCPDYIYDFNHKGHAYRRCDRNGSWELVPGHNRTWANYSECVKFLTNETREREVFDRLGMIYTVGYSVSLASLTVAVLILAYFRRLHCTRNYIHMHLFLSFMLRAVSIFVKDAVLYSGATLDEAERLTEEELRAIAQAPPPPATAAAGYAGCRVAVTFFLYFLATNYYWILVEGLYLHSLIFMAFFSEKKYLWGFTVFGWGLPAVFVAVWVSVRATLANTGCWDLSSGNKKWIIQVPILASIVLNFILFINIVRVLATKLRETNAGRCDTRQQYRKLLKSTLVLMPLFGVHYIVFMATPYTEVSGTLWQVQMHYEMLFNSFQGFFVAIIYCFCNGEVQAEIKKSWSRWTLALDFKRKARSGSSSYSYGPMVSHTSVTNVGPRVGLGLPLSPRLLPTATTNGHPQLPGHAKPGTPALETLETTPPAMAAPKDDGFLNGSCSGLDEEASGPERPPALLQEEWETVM
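HEK-293-derived GP2 cells expressing PTHR1 and a GloSensor cAMP reporter, 3,000/well, plated overnight, given luciferin plus IBMX (each 0.5 mM as added) for 1 h at 37 °C, then compound for 1 h at 37 °C. Luminescence was read after 15 min at room temperature.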
GLP1R cytotox: qHTS of GLP-1 Receptor Inverse Agonists: Cytotox Screen. Potency, µM (titrated, usually from 38.3 µM), without a hit: top-dose activity change, negative = inhibition, most hits filed as inhibitors. HEK293 cAMP-luciferase reporter cells, luminescence, 24 h. 410,000 tested, 0.13% active. AID 624418, 2012;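 further: loss of luciferase light is scored as toxicity; on the % scale 0 is the no-effect control and ±100 the full control effect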
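Quantitative HTS format, 1536 wells, 200 cells/uL seeded. Compounds: 23 nL, 24 h, 37 °C. Detection: luciferase reagent, luminescence at 12 min RT; decreased signal taken as cytotoxic.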
GLP1R inv ag: qHTS of GLP-1 Receptor Inverse Agonists (Inhibition Mode) | AID 624417, 2012 | 410,000 tested, 1.6% active | Potency, µM (highest dose often 38.3 µM), inactives show top-dose activity change, negative = inhibition, hits mostly inhibitors | Glucagon-like peptide 1 receptor (Homo sapiens), P43220 | HEK293 GLP-1R CRE-luciferase, luminescence, 24 h; GLP-1R form is constitutively active; further: on the % scale 0 is the no-effect control and ±100 the full control effect; nearly all actives have a fitted effect of over 55% in size
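Assay principle: reduced luminescence from a cAMP-responsive reporter in HEK293 cells co-expressing a constitutively active GLP-1R. Conditions: 24 hr compound incubation, 37 deg C, 5% CO2.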
GLP-1R agonist: qHTS of GLP-1 Receptor Agonists; Glucagon-like peptide 1 receptor (Homo sapiens), P43220; HEK293 GLP-1R CRE-luciferase, luminescence, 4-6 h; cells express a hypersensitive GLP-1R form; Potency, µM (highest dose often 45.6 µM), for the others: at the highest dose activation, hits mostly activators; 380,000 tested, 0.007% active; AID 624172, 2012; further: % of control where 0% means no effect
An asterisk follows results filed as active; [ ] = remark or other dose. The call rests on the fitted dose curve; in most records, active means well fitted curve in the direction sought with a large enough effect; inconclusive means small, poorly fitted or top-dose-only effect, or another doubt; inactive means no such curve, though single readings can be large; an effect the other way counts as inactive or inconclusive. Potency means the concentration at half of the fitted maximal effect.

CC(C)=CCC/C(C)=C\CC/C(C)=C\CC/C(C)=C\CC1=C(C)C(=O)c2ccccc2C1=O was read as GLP-1R agonist 1%.
`Oc1ccccc1N1CCN(c2ncnc3scc(-c4ccccc4)c23)CC1` gave PTHR1 ag -12%, GLP1R cytotox -26%, GLP1R inv ag 11µM* and GLP-1R agonist 14%.
Screening O=C(Nc1ccc(Cn2cccn2)cc1)c1ccc(COc2cccc(Br)c2)cc1 returned PTHR1 ag -47%[57.5 µM], GLP1R cytotox -3%, GLP1R inv ag 5µM* and GLP-1R agonist 1%.
`Cc1ccc(NC(=O)NC(C)c2c(-n3cccc3)sc(C)c2C)cc1F` (centres undefined) gave PTHR1 ag -40%, GLP1R cytotox -28% and GLP1R inv ag inconclusive.
Screening CCSc1nnc(-c2cnn(-c3ccccc3)c2-n2cccc2)n1C returned PTHR1 ag inactive, GLP1R cytotox -3%, GLP1R inv ag -26% and GLP-1R agonist -13%.
For Cc1ccccc1S(=O)(=O)N1[C@@H](c2ccccc2)C(C(=O)O)=CC[C@H]1c1ccc(Cl)cc1 the results were PTHR1 ag -7%, GLP1R cytotox -13%, GLP1R inv ag 7.1µM* and GLP-1R agonist -4%.
CCOc1ccc(NC(=O)C2CCCN(c3nn4cc(-c5ccc(OC)cc5)nc4s3)C2)cc1 (centres undefined) was read as PTHR1 ag inactive, GLP1R cytotox -12% and GLP1R inv ag 4%.
For Cc1cc(S(=O)(=O)N2CCN(c3c(C)cccc3C)CC2)ccc1F the results were PTHR1 ag inactive, GLP1R cytotox -1%, GLP1R inv ag inconclusive and GLP-1R agonist -7%.
For COc1cc(NC(=O)Cn2nnnc2-c2ccccc2F)cc(OC)c1OC the results were PTHR1 ag 3%, GLP1R cytotox -4% and GLP1R inv ag 13%.
For O=C(NCc1ccccc1Br)c1cnc2sc(N3CCCCCC3)nn2c1=O the results were PTHR1 ag inactive, GLP1R cytotox 4% and GLP1R inv ag -6%.
`CC(C)Oc1ccc(C(=O)/C(=C\c2cccs2)c2nc3ccccc3o2)cc1` gave PTHR1 ag -13%, GLP1R cytotox 9%, GLP1R inv ag 7.1µM* and GLP-1R agonist 8%.
Screening CC(C)Oc1ccc(CN2CCCC(CO)(Cc3ccc(F)cc3)C2)cc1 (centres undefined) returned PTHR1 ag -9%, GLP1R cytotox -15%, GLP1R inv ag 11µM* and GLP-1R agonist 14%.
`O=C(Nc1ccccn1)c1cc2ccccc2o1` gave PTHR1 ag -20%[57.5 µM], GLP1R cytotox -1%, GLP1R inv ag 0% and GLP-1R agonist -3%.
`Cc1noc(C)c1COC(=O)c1cccc(S(=O)(=O)N2c3ccccc3CC2C)c1` (centres undefined) gave PTHR1 ag inactive, GLP1R cytotox 3%, GLP1R inv ag 14µM* and GLP-1R agonist 3%.
Screening O=C(Nc1ccccc1OCc1ccccc1)c1ccccc1Br returned PTHR1 ag -18%, GLP1R cytotox 24%, GLP1R inv ag 10µM* and GLP-1R agonist 17%.
For CCc1nnc2c(N3CCN(c4cccc(C(F)(F)F)c4)CC3)nc3ccccc3n12 the results were PTHR1 ag -79%, GLP1R cytotox 0% and GLP1R inv ag 13%.
Screening COc1cccc2c1C(=O)c1c(O)c3c(c(O)c1C2=O)C[C@](O)(C(C)=O)C[C@H]3O[C@@H]1C[C@@H](N)[C@@H](O)[C@@H](C)O1 returned PTHR1 ag -13%, GLP1R cytotox -36%, GLP1R inv ag 2.8µM* and GLP-1R agonist -12%.
`Cc1ccc(NC(=O)CN(C)C(=O)c2cccc(S(=O)(=O)N3CCc4ccccc43)c2)cc1` gave PTHR1 ag -19%, GLP1R cytotox -7%, GLP1R inv ag 11µM* and GLP-1R agonist -6%.
`CCOc1ccccc1C(=O)Nc1c(C(=O)Nc2ccc(F)cc2)oc2ccccc12` gave PTHR1 ag inactive, GLP1R cytotox -26%, GLP1R inv ag inconclusive and GLP-1R agonist 2%.
For Cc1ccc(-n2nnnc2SCCNS(=O)(=O)c2ccccc2)cc1C the results were PTHR1 ag 28%[57.5 µM], GLP1R cytotox 4%, GLP1R inv ag 11µM* and GLP-1R agonist 4%.
For Cc1cc(NC(=O)c2sc(Nc3cccc(C(F)(F)F)c3)nc2N)no1 the results were PTHR1 ag -16%[57.5 µM], GLP1R cytotox 8%, GLP1R inv ag 5µM* and GLP-1R agonist 0%.
Screening CC1CCN(CC(=O)Nc2ccc(S(=O)(=O)N3CCC(C)CC3)cc2)CC1 returned PTHR1 ag 25%, GLP1R cytotox inconclusive, GLP1R inv ag inconclusive and GLP-1R agonist 1%.
For O=C(/C=C/c1ccc([N+](=O)[O-])cc1)Nc1ncc([N+](=O)[O-])s1 the results were PTHR1 ag -31%, GLP1R cytotox inconclusive, GLP1R inv ag 13µM* and GLP-1R agonist -14%.
For CC(C)c1cc2c(cc1S(=O)(=O)O)[C@@]1(C)CCC[C@@](C)(C(=O)O)[C@@H]1CC2 the results were GLP-1R agonist -5%.
For Cc1cccc(CC(=O)NCc2nc3cccnc3n2Cc2ccc(F)cc2)c1 the results were PTHR1 ag inactive, GLP1R cytotox 12% and GLP1R inv ag -9%.
Screening CC(C)N1[N]C(=C2C=c3cc(O)ccc3=N2)c2c(N)ncnc21 returned GLP-1R agonist 0%.
CC(C)=C1CCC(C)CC1=NNC(N)=S (centres undefined) was read as PTHR1 ag -20%, GLP1R cytotox inconclusive, GLP1R inv ag inconclusive and GLP-1R agonist 5%.
For CC(C)c1ccc(NC(=O)[C@H](Cc2c[nH]c3ccccc23)NC(=O)[C@@H]2Cc3ccccc3CN2)cc1 the results were PTHR1 ag inactive, GLP1R cytotox -16%, GLP1R inv ag inconclusive and GLP-1R agonist 0%.
Screening Cc1ccccc1CNC(=O)CCSCc1cnn(-c2ccccc2)c1-n1cccc1 returned PTHR1 ag -27%, GLP1R cytotox -4% and GLP1R inv ag 10µM*.
For CC1(c2ccccc2)CC(C)(C)N2C(=O)C3(C(C#N)=C(N)Oc4cc(O)ccc43)c3cccc1c32 (centres undefined) the results were PTHR1 ag -30%, GLP1R cytotox inconclusive, GLP1R inv ag 5.6µM* and GLP-1R agonist -13%.
Cc1cccc(OCCCCn2c(C3CC(=O)N(c4ccc(C)cc4C)C3)nc3ccccc32)c1 (centres undefined) was read as PTHR1 ag -30%, GLP1R cytotox -27% and GLP1R inv ag 13µM*.
Screening CCOc1ccccc1C1N=C(c2ccc(OC)cc2)CC(c2ccccc2O)N1 (centres undefined) returned PTHR1 ag -16%, GLP1R cytotox 0%[0.307 µM], GLP1R inv ag 11%[0.307 µM] and GLP-1R agonist -12%.
For CCOc1cc(CNCc2ccccc2)ccc1OCc1ccc(Cl)cc1 the results were PTHR1 ag -26%, GLP1R cytotox inconclusive, GLP1R inv ag 11µM* and GLP-1R agonist 12%.
O=S(=O)(NCC(c1ccc2c(c1)OCO2)N1CCOCC1)c1ccc(Br)cc1 (centres undefined) was read as PTHR1 ag 18%, GLP1R cytotox -3%, GLP1R inv ag inconclusive and GLP-1R agonist 9%.

High-throughput results deposited in PubChem by National Center for Advancing Translational Sciences (NCATS).
